Only some compounds are listed: those with a hit (about 7.3% of all), similar ones and a draw of the others.
HCMV antiviral – blocks human cytomegalovirus replication. activity change, negative = inhibition, % at 57.5 µM. HFF cells, HCMV-luciferase reporter, 72 h; active compounds read low. 410,000 compounds, 4.5% hits; in the data active = activity change below about -60%; inconclusive = no clear call, values can overlap the other calls; inactive = above about -39%
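After 16 h attachment at 37C, HFF cells received test compound and HCMV-luciferase (1 PFU/cell); reporter luminescence read 72 h later, data normalized against buffer-only and known inhibitor Salinomycin.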
HCV inhibitor – HCV inhibition; Huh7.5.1 HCVcc-Cre infection, luciferase reporter, 44 h; Potency, µM (titrated, usually from 41.8 µM), usual class: inhibitors; 340,000 compounds, 3.4% hits; AID 651820; active = well fitted inhibition curve with a large enough effect; inconclusive = small, poorly fitted or top-dose-only effect, or another doubt; inactive = no such curve, though single readings can be large or run the other way
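Luciferase read-out (15 sec integration) after a 15 min room-temperature substrate step quantifies HCVcc-Cre infection. Cells, 1,000 per well, had compound added 4 h post-plating, then virus at ~0.5 moi, and were cultured 44 h.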
Vaccinia mCherry – inhibitors of vaccinia virus infection (mCherry reporter signal); Vaccinia virus mCherry reporter infection, fluorescence; Potency, µM (highest dose often 36.5 µM), most hits filed as inhibitors; 310,000 compounds, 0.63% hits; calls by dose curve; tested in A549 cells; note: nearly all actives have a fitted effect of over 35% in size
FMDV inh – antivirals against foot and mouth disease virus; Potency, µM (top dose mostly 57.9 µM), most hits filed as inhibitors; AID 1159524; FMDV antiviral cell-based qHTS; 410,000 compounds, 1.2% hits; calls by dose curve; tested in HEK293T cells; note: read-out not given here; nearly all actives have a fitted effect of over 45% in size
VACV Venus inh – vaccinia inhibition (Venus reporter); Potency, µM (titrated, usually from 36.5 µM), hits mostly inhibitors; 330,000 compounds, 0.46% hits; Vaccinia virus Venus reporter expression, fluorescence; AID 720580; calls by dose curve; tested in A549 cells; note: nearly all actives have a fitted effect of over 30% in size
Numbers stand for hits; i = inactive; ? = inconclusive; nt = no result shown; ! = a repeat was not active; [ ] = another dose, or the depositor's remark.

SMILES	HCMV antiviral	HCV inhibitor	Vaccinia mCherry	FMDV inh	VACV Venus inh
O=C1C(=O)c2ccccc2C(O)=C1CCCCl	nt	?	nt	28µM	nt
CCc1ccccc1NC(=O)NC(CC)Cn1nnc2ccccc2c1=O (configuration not stated)	i	nt	i	i	i
COc1ccc(OC(C)C(=O)NC2CCCCCC2)cc1 (configuration not stated)	i	i	i	i	i
CCOC(CNCc1cc(C)c2[nH]c3ccccc3c2c1C)OCC	?	1.8µM	?	?	?
CC1=C(C(=O)N(C(C)C)C(C)C)CC(CC(=O)NC2CCCCC2)C(=O)N1Cc1ccc(C(C)(C)C)cc1 (configuration not stated)	-87.7	nt	i	i	i
CN1CCN(C(c2ccccc2)c2ccccc2)CC1	i	?	?	i	i
Cc1ccc2c(c1)c(=O)c(C(=O)c1ccncc1)cn2CC(=O)Nc1ccc(C(C)C)cc1	i	nt	i[7.34 µM]	i	i[7.34 µM]
O=C(/C(=C/c1cccnc1)n1ccnc1)c1ccc(Cl)cc1Cl	i	i	nt	?	nt
FC(F)(F)c1cccc(/C=N/NC(=S)NC2CCCCC2)c1	-95	i	i	i	i
COc1ccc(C(=O)/C=C/C(=O)N(CC(=O)NC2CCCCC2)Cc2ccccc2OC)c(O)c1	-97	?	?	7.9µM	i
Cn1c(O)c(/C=N/NC(=O)c2cc3ccccc3cc2O)c2ccccc21	i	?	7.9µM	i	?
O=C(NC1CCCCC1)c1ccc(-c2ccccc2F)o1	i	0.71µM	i	?	i
CC1CCN(CCNC(=O)c2ccc3c(=O)n(CCc4ccccc4)c(=O)[nH]c3c2)CC1	i	nt	nt	nt	nt
CCc1nnc(NC(=O)Nc2ccc(Cl)cc2)s1	i	i	i	i	i
COc1cccc(NC(=O)CSc2cc(C)c3ccccc3n2)c1	?	nt	i	?	i
O=C(CNC(=O)c1cccc(Br)c1)N/N=C/c1cn[nH]c1-c1ccccc1	i	i	i	i	i
CN(C)c1ccc(-c2cncnc2-n2ccnc2)cc1	nt	nt	nt	i	nt
Cn1cc([N+](=O)[O-])c(C(=O)Nc2ccc3c(C(F)(F)F)cc(=O)oc3c2)n1	-99.4	?	nt	i	nt
COc1ccc2oc(=O)c(C(=O)NCc3ccc(C)cc3)cc2c1	-100	i	nt	i	nt
Cc1nc(Nc2ccc(Cl)c(Cl)c2)sc1C(=O)Nc1ccccc1	-89.3	8.91µM	nt	i	nt
Cc1ccc(C)n1Cc1ccccc1Cl	i	i	i	i	i
Cc1nn(-c2nc3ccccc3s2)c(C)c1Oc1ccccc1O	nt	10µM	?	i	i
CC(C)(C)OC(=O)N1CCC(NC(=O)c2nc[nH]c2C(=O)N2CCN(c3ccccc3)CC2)CC1	i	i	i	i	i
O=C1NC(=Nc2cccc([N+](=O)[O-])c2)SC1(CO)CO	-65	i	i	i	i
CC(=O)N1CCC2(CCN(Cc3ccc(C#N)cc3)CC2)CC1	nt	nt	nt	i	nt
SMILES	HCMV antiviral	HCV inhibitor	Vaccinia mCherry	FMDV inh	VACV Venus inh
Nc1nc2c(ncn2COCCO)c(=O)[nH]1	i	i[8.37 µM]	i	i	i
O=C(CSc1ccc2nnc(-c3ccc(F)cc3)n2n1)N1CCCc2ccccc21	-77	?	?	i	i
Cc1nc2ccn(Cc3ccco3)c(=O)c2cc1C(=O)N1CCN(c2ccccc2F)CC1	i	nt	i	i	i
N#CCc1ccnc2ccccc12	i	i	i	i	i
O=C1OCc2ccc([N+](=O)[O-])cc21	i	i	i	i	i
CCOC(=O)c1c(NC(=O)COc2cccc(C(F)(F)F)c2)sc2c1CCCCC2	i	nt	i	i	i
COC(=O)c1ccccc1NN=Nc1ccccc1[N+](=O)[O-]	-101.0	nt	i	i	i
O=c1cc(C(F)(F)F)nc(SC/C=C/c2ccccc2)[nH]1	nt	i	nt	i	nt
C[C@H]1CN(CCc2ccccc2)C(=O)[C@@H]1CC(=O)Nc1ccccc1	-75	nt	i	i	i
CCCCCCc1cc2cc(-c3nnc(-c4cc(OC)c(OC)c(OC)c4)o3)c(=O)oc2cc1O	nt	?	nt	i	nt
Clc1cccc(-n2cc(-c3ccccc3)c3c(N4CCCCC4)ncnc32)c1	i	nt	i	?	i
COc1ccc2c(c1)OC/C(=C/c1ccc(OC)c(OC)c1)C2=O	nt	nt	i	?	?
O=Nc1c(O)[nH]c2ccc(Cl)c(Cl)c12	i	i	14µM	i	?
COc1cc(NCCCCCCN)c2ncccc2c1OC	?	?	i	?	i
CCCCC[C@H](O)/C=C/[C@H]1C(=O)C=C[C@@H]1C/C=C\CCCC(=O)O	nt	nt	i[3.33 µM]	i[6.7 µM]	i[3.33 µM]
O=C1CCN(CCc2ccccc2)CCN1[C@H](CO)Cc1ccccc1	i	2.2µM	i	i	i
CCNC(=O)C1(C)CCCN(C(=O)c2nc(C)oc2C)C1 (configuration not stated)	i	nt	i	i	i
CCNC(=O)C1CCCN(C(=O)c2cccc(C#N)c2)CC1 (configuration not stated)	i	nt	i	i	i
Cc1cc(C)cc(OC(C)C(=O)Nc2nonc2-c2ccc(Br)cc2)c1 (configuration not stated)	-62	nt	i	i	i
CCCCSCCCNC(=O)CN1C(=O)COc2ccc(S(=O)(=O)N3CCC(C)CC3)cc21	i	nt	i	i	i
O=C(NCc1cccnc1)c1cc(C2CCCCN2S(=O)(=O)c2ccc(F)cc2F)on1 (configuration not stated)	i	nt	i	i	i
O=C(Nc1ccc(CN2CCOCC2)cc1)c1ccc(-c2ccc(Br)cc2)o1	?	8.9µM	i	?	?
Cc1ccc2sc(N(CCCN(C)C)C(=O)c3ccc(S(=O)(=O)N4CCCCCC4)cc3)nc2c1C	i	14µM	i	i	i
Cc1ccc2nc(Nc3nc(C)cc(-c4ccccc4)n3)[nH]c(=O)c2c1	?	?	i	i	i
Cc1cccc(N2CCN(C(=O)C3CC(=O)N(c4ccc5c(c4)OCCO5)C3)CC2C)c1 (configuration not stated)	i	11µM	nt	?	nt
SMILES	HCMV antiviral	HCV inhibitor	Vaccinia mCherry	FMDV inh	VACV Venus inh
COC(=O)c1scc(-c2ccc(C)cc2)c1S(=O)(=O)Nc1cc(OC)c(OC)c(OC)c1	i	nt	i	i	i
COC(=O)c1ccc(/C=N/Nc2nc(C)c(C)s2)cc1	i	i	?	i	?
COc1ccc(CCNC(=O)CSc2ccc(-c3ccco3)nn2)cc1OC	-63.2	i	i	i	i
O=C(CCS(=O)(=O)c1cc2c3c(c1)CCN3C(=O)CC2)NCc1ccc(F)cc1	i	nt	i	i	i
Cc1ccc2oc(-c3ccc(NC(=O)COc4ccccc4)cc3O)nc2c1	nt	nt	i	nt	i
CCCN(CCC)CC(O)Cn1cc(/C=C/C(=O)c2ccc(OCC)cc2)c2ccccc21 (configuration not stated)	-105.9	nt	?	i	?
CCCCN(C)c1ncnc2c1cnn2-c1cccc(Cl)c1	i	nt	i	i	i
CC(=O)c1ccc(Nc2nc(C(N)Cc3ccc(C(F)(F)F)cc3)cs2)cc1 (configuration not stated)	-60.6	nt	i	i	?
C[C@H]1CN([C@@H](C)CO)C(=O)Cc2cc(NC(=O)CCC(F)(F)F)ccc2O[C@H]1CN(C)S(=O)(=O)c1ccc(F)cc1	-100	i	i	i	?

Screening data as filed in PubChem.
